# PINK1 expr mod = PINK1 expression modulation; AID 624263; Potency, µM (titrated, usually from 76.6 µM), without a hit: at the top dose activation (PINK1 increase), actives largely listed as activators; hit rate 0.2% among 410,000; PINK1 immunofluorescence, high-content cytometry, 24 h; active means well fitted activation curve with a large enough effect; inconclusive means small, poorly fitted or top-dose-only effect; cell line not stated here; further: potency means the concentration at half of the fitted maximal effect; % of control where 0% means no effect; nearly all actives have a fitted effect of over 65% in size
#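 Readout is PINK1 immunofluorescence, quantified alongside mitochondrial, cell and nuclear markers by laser-scanning microplate cytometry. Cells from a stable line were exposed to compound titrations (5 concentrations) for 24 hours, with CCCP controls.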
# SW480 rereplic = inducers of DNA re-replication in SW480 colon cancer cells; SW480 DNA re-replication, Hoechst DNA content imaging, 48 h; Potency, µM (doses to about 46.1 µM), for the others: top-dose re-replication activation, hits mostly activators; hit rate 1.8% among 340,000; further: potency means the concentration at half of the fitted maximal effect; % of control where 0% means no effect; nearly all actives have a fitted effect of over 55% in size
#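 SW480 cells exposed to compounds for 48 hr at 37 C, 5% CO2, then Hoechst-stained 40 min. Nuclear DNA content imaged by fluorescence scanning (405 nm excitation, 500-530 nm emission); re-replication scored as increased high-intensity nuclei.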
# MCF10A rerep = DNA re-replication induction in MCF 10a cells; MCF 10A DNA re-replication, Hoechst nuclear intensity, 48 h; Potency, µM (highest dose often 46.1 µM), without a hit: at the highest dose activity, positive = re-replication, hits mostly activators; hit rate 2.9% among 350,000; further: potency means the concentration at half of the fitted maximal effect; % of control where 0% means no effect; nearly all actives have a fitted effect of over 50% in size
# IL-1B inflam inh = inhibitors of inflammasome signaling (IL-1 beta secretion) | AID 743279 | THP-1 LPS/ATP IL-1B secretion, AlphaLISA, 16 h; active compounds read low | activity change, % at 57.5 µM | hit rate 4.7% among 360,000; in the data active means activity change below about -50%; inconclusive means mostly about -30% to -49%; further: on the % scale 0 is the no-effect control and ±100 the full control effect
#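 Secreted IL-1B measured by AlphaLISA bead assay after 16 h compound exposure of THP-1 cells; compounds (final up to 57.5 uM) added 1 h before LPS (250 ng/mL) and ATP (1.25 mM) stimulation; lower signal means less secretion.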
# ATXN2 expr inh = inhibitors of ATXN2 expression; HEK-293 ATXN2-luciferase reporter, luminescence, 24 h; Potency, µM (titrated, usually from 57 µM), without a hit: at the top dose activity change, negative = inhibition, hits mostly inhibitors; hit rate 0.72% among 360,000; AID 1745845; further: potency means the concentration at half of the fitted maximal effect; on the % scale 0 is the no-effect control and ±100 the full control effect; nearly all actives have a fitted effect of over 55% in size
#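 ATXN2-luciferase reporter cells (luciferase flanked by upstream and downstream ATXN2 gene portions) were treated 24 h at 37 °C with compounds at up to 57 uM. SteadyGlo luminescence gave expression; GF-AFC fluorescence gave viability.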
# S2 tox = reduces viability in counter-screen for ATXN expression inhibitors | AID 651635 | S2 cells (HEK-293 line with an ATXN2-luciferase reporter) viability, CellTiter-Fluor protease fluorescence, 24 h | Potency, µM (top dose mostly 56.7 µM), most hits filed as cytotoxic | hit rate 0.49% among 400,000; further: potency means the concentration at half of the fitted maximal effect; nearly all actives have a fitted effect of over 40% in size
# An asterisk follows results filed as active; i = inactive; ? = inconclusive; . = no result given; [ ] = another dose, or the depositor's remark. Hits are enriched below; roughly 7.1% of the tested compounds scored in any of these assays. Unless noted, the call rests on the fitted dose curve; in most records, active means well fitted curve in the direction sought with a large enough effect; inconclusive means small, poorly fitted or top-dose-only effect, or another doubt; inactive means no such curve, though single readings can be large; an effect the other way counts as inactive or inconclusive.
SMILES,PINK1 expr mod,SW480 rereplic,MCF10A rerep,IL-1B inflam inh,ATXN2 expr inh,S2 tox
O=C1NC[C@H](Cc2ccccc2)N(C[C@H]2CCCN2C[C@H](Cc2ccccc2)N2C[C@H](Cc3ccccc3)N(CCc3ccccc3)C(=O)C2=O)C1=O,1%,?,?,-77*,?,18µM*
COc1ccc(C2CC(=O)Oc3cc(C)c(Cl)c(C)c32)cc1 (centres undefined),5%,-1%,18µM*,36,-20%,i
CCc1sc(Nc2ccc(C)cc2Br)nc1-c1cc2cccc(OC)c2oc1=O,1%,.,.,.,12%,i
CCc1cccc2c(C(=O)CN3C(=O)NC(C)(c4cccc5ccccc45)C3=O)c[nH]c12 (centres undefined),0%,20%,15µM*,28,-34%,?
O=C1c2ccccc2-c2c1cccc2C(=O)N1CCCCCC1,3%,23µM*,-2%,9,6%,i
CC(=O)C1=C(c2ccc(Br)cc2)C(=O)c2ccccc2C1=O,0%,8.2µM*,7.3µM*,-97*,3.5µM*,7.1µM*
Cc1ccc2nc3c(cc2c1)c(NC(=O)C1CCCO1)nn3CC(C)C (centres undefined),8%,?,-179%[0.0737 µM],?,2%,i
O=C(CSc1nnc(-c2ccncc2)o1)c1cccc([N+](=O)[O-])c1,7%,-4%,-2%,-51*,?,i
COc1ccc(-c2nn3c(-c4cc(-c5ccccc5)n[nH]4)nnc3s2)cc1,0%,.,.,.,.,.
CCOc1ccc(NC(=O)c2cc(OC)nc3ccccc23)cc1,17%,?,23µM*,50,-24%,?
CC1Cc2ccccc2N1C(=O)CSC1=NCCS1 (centres undefined),11µM*,-3%,8%,-20,106%,i
CC1=CC(=C2C(=O)c3ccccc3C2=O)C=C(C)N1Cc1ccco1,5%,0%,9%,-62*,17%,i
O=C(CCCCN1CCCCC1)c1ccccc1,-1%,-8%,13%,-6,-1%,i
COc1ccccc1-n1cc(CN2CCOc3ccc(CN4C[C@@H](C)O[C@@H](C)C4)cc3C2)cn1,0%,.,.,.,.,i
CCc1ccc(CNC(=O)Cn2nc(-c3ccccc3)ccc2=O)cc1,2%,5%,3%,-87*,-10%,i
CCN1/C(=C/C=C/c2oc3ccc(-c4ccccc4)cc3[n+]2CC)Oc2ccc(-c3ccccc3)cc21,?,?,-9%,-107*,9.5µM*,.
O=S(Cc1ccc(Cl)cc1)CC(O)(c1ccccc1)c1ccccc1 (centres undefined),.,-13%,0%,14,.,.
CCN(c1ccc(Cl)cc1)S(=O)(=O)c1nnc(NC(=O)c2ccccc2C)s1,1%,.,.,.,.,.
Cc1ccc(C(=O)COC(=O)c2nc(Cl)ccc2Cl)cc1,0%,-1%,-17%,24,8%,i
COCCCNC(=O)/C(C#N)=c1\s/c(=C\c2ccccc2OC(F)F)c(=O)n1CCCOC,?,3%,12%,-6,?,i
COc1cccc(CNc2nc(NCc3ccccc3)nc3ccsc23)c1,22%,.,.,-55*,?,i
COc1ccc(NC(=O)Cn2ncc3c(C)n(Cc4cccc(Cl)c4)c(C)c3c2=O)cc1,-2%,.,.,.,.,.
CC(C)(C)Cc1c(-c2cccc(Br)c2)nc2ccc(Br)cn12,-1%,.,.,-14,3%,i
Cn1ncc2c(N3CCN(c4ccccc4F)CC3)ncnc21,1%,1%,2%,-3,19%,i
O=S(=O)(c1ccc(NC(=S)Nc2ccccc2)cc1)N1CCOCC1,0%,-2%,-10%,41,2%,i
SMILES,PINK1 expr mod,SW480 rereplic,MCF10A rerep,IL-1B inflam inh,ATXN2 expr inh,S2 tox
COC(=O)c1c(NC(=O)CSc2ccccc2N)sc(C)c1C,4%,1%,22%,-62*,-11%[11.3 µM],i
CCOC(=O)CSc1nnc2n(Cc3ccccc3)c(=O)c3c4c(sc3n12)CCC4,1%,-1%,-40%,2,-3%,i
NC(=O)[C@@H]1CCCN1C(=O)c1cc(NC(=O)c2ccccc2)cc2ncn(C3CCCC3)c12,1%,.,.,.,.,i
Cc1cccc(C(=O)CC(=O)c2cc(Cl)ccc2O)c1,3%,17%,?,75,?,i
CC1(C)CC(=O)C2=C(C1)OC1=C(C(=O)CC(C)(C)C1)C2c1ccc(O)cc1O,7%[38.3 µM],3.2µM*,?,-104*,-32%,?
OCC1(CCCc2ccccc2)CCN(C2CCSCC2)CC1,-1%,-3%,?,-70*,-20%[11.3 µM],i
CCOc1ccc(S(=O)(=O)N2CCOCC2)cc1NC(=O)CSCc1ccc(C)cc1,6%,?,?,25,.,?
COC(=O)C1CCN(Cc2ccc3c(c2)CN(C(=O)c2cc4cc(F)ccc4[nH]2)CCO3)CC1,0%,.,.,.,.,i
CNC(=O)CCC(=O)Nc1ccc(C(=O)OC)cc1,0%,0%,-1%,-11,-6%,i
Cc1ccc(-c2cc3nc(-c4ccccc4)cc(N4CCOCC4)n3n2)cc1,6%,?,16µM*,-14,-3%,i
COCCN(CC(=O)NC1CCCCC1)C(=O)/C=C/C(=O)c1ccc(OC)cc1O,-2%,?,6.5µM*,-101*,?,.
CC(C)n1cnc2c(NCCCCCCNC(=O)OC(C)(C)C)nc(NCCO)nc21,.,.,.,.,14µM*,.
CCC(=O)Nc1ccc(C(=O)OCc2ccccc2)cc1,1%,-3%,2%,-2,31%,i
CC(Oc1ccc(F)cc1)C(=O)Nc1cc(S(=O)(=O)N2CCCCC2)ccc1N1CCN(C)CC1 (centres undefined),-1%,-3%,14%,?,-12%,i
Cc1cc(NCCCn2ccnc2)n2ncc(-c3ccc(Cl)cc3)c2n1,7%[38.3 µM],?,-8%,?,20%,?
CCOc1ccc(C(c2c(NC(=O)c3ccco3)sc(C)c2C)N2CCOCC2)cc1 (centres undefined),1%,-38%,21µM*,?,-22%,i
Cc1nc(C/C(=N\Nc2ccccc2)c2ccc(O)cc2O)cs1,13%,13%,?,23,-9%,i
CC(C)CC(N)c1csc(NC(=O)Nc2ccccc2Cc2ccccc2)n1 (centres undefined),-1%,.,.,?,?,.
CCc1cccc(NC(=O)c2cc3c(=O)n(Cc4ccc(OC)cc4)ccc3nc2C)c1,3%,.,.,.,-32%,?
CCOc1ccc(CCNC(=O)c2cc3c(s2)-c2c(C)cccc2OC3)cc1,0%,.,.,.,-12%,i
